Laboratory results published in PubChem BioAssay AID2113 (National Center for Advancing Translational Sciences (NCATS), 2009).
Inconclusive results are not listed. A call without a number means that no potency is given here. Calls of active or inactive are those of the source. Calls come from the whole dose curve; as a rule, active = well fitted curve in either direction with a large enough effect; inconclusive = small, poorly fitted or top-dose-only effect; inactive = no such curve, though single readings can be large or run the other way.
Potency is the fitted concentration of half-maximal effect.
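Throughout, for potency: fluorescence of 4-methylumbelliferone released from a fluorogenic glucopyranoside substrate at pH 5.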

The molecules below were run against Lysosomal alpha-glucosidase (Homo sapiens) (UniProt P10253) (assay: Confirmation of Inhibitors and Activators of Human alpha-Glucosidase From Spleen Homogenate). Conditions: alpha-glucosidase enzyme activity; series mostly up to 60.5 µM.
Outline: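 Compounds titrated against spleen-homogenate alpha-glucosidase, pH 5.0, 1 mM 4-MU-glucoside substrate, 37 C for 40 min. Fluorescence after pH 10 stop, normalised to no-enzyme and enzyme controls; Hill-equation AC50.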
In the case of `c1ccc(-c2nc3nc4ccccc4nc3n2CC2CCCO2)cc1` (stereo unspecified), the Potency is reported as “inactive”. `CC(C)CNc1c(N)n(CC(C)C)c(=O)[nH]c1=O` was tested, and the Potency was “inactive”. For `Cc1ccc(S(=O)(=O)NC(=O)NN2CCCCCC2)cc1`, the Potency was “inactive”. With `CCC(C)N1CNc2c(c(=O)[nH]c(=S)n2-c2cccc(C)c2)C1` (stereo unspecified) the Potency was “inactive”. With `O=C(Nc1cc(S(=O)(=O)N2CCOCC2)ccc1N1CCCC1)c1cc(=O)[nH]c2ccccc12` the Potency was “inactive”. For `O=c1oc2ccc(Cl)cc2cc1-c1nc2c(s1)CCc1ccccc1-2`, the Potency was “inactive”. In the case of `NN=C1c2cc(S(=O)(=O)NCCO)ccc2-c2ccc(S(=O)(=O)NCCO)cc21`, the Potency is reported as “inactive”. In the case of `COc1ccc(C(=O)N2CCN(c3ccc([N+](=O)[O-])c(NCCc4ccc(OC)c(OC)c4)c3)CC2)cc1`, the Potency is reported as “inactive”. In the case of `C(=C\c1ccc2ccccc2n1)/c1ccc2c(c1)OCO2`, the Potency is reported as “inactive”. `O=S(=O)(c1ccc(Cl)cc1)N1CCN(c2nc(Nc3cc(Cl)ccc3O)nc3ccccc23)CC1` was tested, and the Potency was “inactive”. In the case of `CC(=O)c1ccc(S(=O)(=O)N2CCOCC2)cc1`, the Potency is reported as “inactive”. With `CCCN1CNc2c(c(=O)[nH]c(=O)n2CCc2ccc(OC)c(OC)c2)C1` the Potency was 17.8 µM (active). For `O=C(c1cccc2ccccc12)N1CCN(S(=O)(=O)c2ccccc2)CC1`, the Potency was “inactive”. For `CCN(CC)S(=O)(=O)c1ccc2c(c1)-c1cc(S(=O)(=O)N(CC)CC)ccc1C2=NNC(N)=S`, the Potency was “inactive”. In the case of `Cc1cnc(C(=O)Nc2cc(S(=O)(=O)N3CCOCC3)ccc2N2CCN(C)CC2)cn1`, the Potency is reported as “inactive”. For `Cc1nc(SCC(=O)N2CCN(c3ccccc3)CC2)c2oc3ccccc3c2n1`, the Potency was “inactive”. `Cc1cccc(-n2c(N)cc(=O)[nH]c2=S)c1` was tested, and the Potency was “inactive”. `COc1ccc(-c2nnc(NC(=O)CSc3ccc(Cl)cc3)s2)cc1` was tested, and the Potency was “inactive”. In the case of `CCCN1CNc2c(c(=O)[nH]c(=S)n2CCC)C1`, the Potency is reported as “inactive”. For `O=C(Cc1ncc(C(F)(F)F)cc1Cl)NCCc1ccccc1`, the Potency was “inactive”. `OCCNc1nc(-c2cccs2)nc2ccccc12` was tested, and the Potency was “inactive”. With `COc1cc(=O)[nH]c(=O)n1C(=O)Cc1ccccc1` the Potency was “inactive”. `COc1cccc2cc(-c3nc(-c4ccc(C)cc4)c(C)s3)c(=O)oc12` was tested, and the Potency was “inactive”. In the case of `CCc1sc(-c2cc3ccc(O)cc3oc2=O)nc1-c1cc(C)ccc1C`, the Potency is reported as “inactive”. `N#Cc1cccc(S(=O)(=O)N2CCOCC2)c1` was tested, and the Potency was “inactive”. With `O=S(=O)(c1ccccc1)N1CCN(S(=O)(=O)c2ccccc2)CC1` the Potency was “inactive”. With `O=C(c1ccccc1)N1CCN(S(=O)(=O)c2ccccc2)CC1` the Potency was “inactive”. In the case of `C=CCCCCCCCCCCCc1ccco1`, the Potency is reported as “inactive”. `COc1ccc(/C=c2\s/c(=C/C(=O)c3ccc(C)cc3)[nH]c2=O)cc1OC` was tested, and the Potency was “inactive”. With `COc1ccc(CCn2c3c(c(=O)[nH]c2=S)CN(C(C)C)CN3)cc1OC` the Potency was 44.7 µM (active). With `CCc1sc(-c2cc3ccccc3oc2=O)nc1-c1ccccc1` the Potency was “inactive”. `COC(=O)CSc1ccc(C#N)c(SCC(=O)OC)c1` was tested, and the Potency was “inactive”. With `C[C@H](NC(=O)/C(C#N)=C/c1ccc(O)c(O)c1)c1ccccc1` the Potency was “inactive”. With `COc1ccc(CCn2c3c(c(=O)[nH]c2=S)CN(CC(C)C)CN3)cc1OC` the Potency was 14.1 µM (active). In the case of `CC(=O)c1ccc(N2CCN(S(=O)(=O)c3ccc4[nH]c(=O)[nH]c4c3)CC2)cc1`, the Potency is reported as “inactive”. In the case of `N#Cc1ccccc1S(=O)(=O)N1CCOCC1`, the Potency is reported as “inactive”.
